For test [1], the target named is Paired box protein Pax-6 (Homo sapiens) (UniProt P26367). Nature of the test: ATG_Pax6_CIS: Attagene CIS-FACTORIAL HepG2 Assay for human Paired Box 6 (PAX6) (AID 2282956). As to conditions: HepG2 CIS-FACTORIAL PAX6 reporter transcription, RNA readout; actives raise or lower the signal. The method in brief: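 Multiplexed cis-reporter HepG2 system; 24 h treatment; reporter mRNA read by RT-PCR/CE fluorescence; bidirectional fit vs DMSO.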

Test [2] can be described thus: ATG_PXRE_CIS: Attagene CIS-FACTORIAL HepG2 Assay for human Pregnane X Receptor Element (PXRE) (AID 2282957). Particulars: HepG2 Attagene CIS-FACTORIAL PXRE reporter, mRNA; actives raise or lower the signal. The method in brief:
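HepG2 cells transiently transfected with cis-regulated multiple reporter transcription units; endogenous factor activity measured as reporter mRNA 24 h after dosing. RT-PCR, fluorescent primer extension, HpaI digestion, capillary electrophoresis; bidirectional fit versus DMSO baseline.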

Test [3] can be described thus: ATG_PPRE_CIS: Attagene CIS-FACTORIAL HepG2 Assay for human Peroxisome Proliferator-activated Response Element (PPRE) (AID 2282958). As to conditions: HepG2 PPRE cis-element reporter, Attagene transcription factor profiling; actives raise or lower the signal. The method in brief: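 In this cell-based multiplex, a PPRE cis element drives a reporter sequence in transiently transfected HepG2 cells. Following 24 h treatment, labeled cDNA amplicons are sized and quantified by capillary electrophoresis, with DMSO defining baseline.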

Test [4] in a line: ATG_RORE_CIS: Attagene CIS-FACTORIAL HepG2 Assay for human RAR-related Orphan Receptor Element (RORE) (AID 2282959). Particulars: HepG2 Attagene cis-factorial RORE reporter, mRNA; actives raise or lower the signal. The method in brief:
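Endogenous factor activity at a cis response element is read as reporter transcript levels in HepG2 cells, 24 h post-dose. Transcripts are quantified by RT-PCR with capillary electrophoresis, and data fitted in both directions against DMSO.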

Test [5] is described as follows: ATG_Sox_CIS: Attagene CIS-FACTORIAL HepG2 Assay for human SRY-box transcription factor (SOX) (AID 2282960). Particulars: HepG2 Attagene cis-factorial SOX reporter, mRNA; actives raise or lower the signal. The method in brief: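 Measures mRNA induction of a SOX1-associated reporter in HepG2 after 24 h dosing. Fluorescently labelled RT-PCR fragments are separated by capillary electrophoresis, and gain or loss relative to DMSO control is fitted.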

For test [6], the target named is Transcription factor Sp1 (Homo sapiens) (UniProt P08047). Nature of the test: ATG_Sp1_CIS: Attagene CIS-FACTORIAL HepG2 Assay for human Specificity Protein 1 (Sp1) (AID 2282961). Particulars: HepG2 Sp1 cis-reporter transcription, actives raise or lower the signal. The method in brief: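 Cells: HepG2, transiently transfected with cis-regulated multiplexed reporters. Exposure: 24 h. Detection: reporter transcripts amplified, fluorescently labeled, restriction-digested and sized by capillary electrophoresis. Analysis: bidirectional fit relative to DMSO.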
Transcription factor Sp1 (Homo sapiens), sequence (P08047 whole entry, looked up): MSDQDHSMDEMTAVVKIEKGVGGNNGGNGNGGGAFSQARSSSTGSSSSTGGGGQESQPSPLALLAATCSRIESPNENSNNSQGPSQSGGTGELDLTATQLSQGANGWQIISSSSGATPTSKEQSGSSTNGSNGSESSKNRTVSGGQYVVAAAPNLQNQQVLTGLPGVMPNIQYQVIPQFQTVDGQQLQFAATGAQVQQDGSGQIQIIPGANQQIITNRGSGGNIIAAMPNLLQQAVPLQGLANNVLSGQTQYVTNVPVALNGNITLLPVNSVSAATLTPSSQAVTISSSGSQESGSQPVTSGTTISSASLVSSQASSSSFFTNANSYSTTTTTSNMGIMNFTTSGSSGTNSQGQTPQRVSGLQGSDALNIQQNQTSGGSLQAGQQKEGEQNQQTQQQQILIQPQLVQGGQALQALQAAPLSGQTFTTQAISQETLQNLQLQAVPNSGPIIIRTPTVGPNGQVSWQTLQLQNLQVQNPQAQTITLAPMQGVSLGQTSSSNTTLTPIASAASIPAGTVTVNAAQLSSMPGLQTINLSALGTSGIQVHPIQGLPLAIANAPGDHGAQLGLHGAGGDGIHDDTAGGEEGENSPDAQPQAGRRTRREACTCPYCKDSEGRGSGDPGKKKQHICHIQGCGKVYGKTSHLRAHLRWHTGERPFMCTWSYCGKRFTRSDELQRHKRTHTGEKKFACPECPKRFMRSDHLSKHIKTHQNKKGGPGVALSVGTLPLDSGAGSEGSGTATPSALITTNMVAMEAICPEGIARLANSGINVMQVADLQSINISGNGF

The nature of test [7]: ATG_SREBP_CIS: Attagene CIS-FACTORIAL HepG2 Assay for human Sterol Regulatory Element Binding (SREBP) (AID 2282962). As to conditions: HepG2 Attagene cis-factorial SREBP reporter, mRNA; actives raise or lower the signal. The method in brief: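 mRNA induction of transfected cis-promoter reporters in HepG2 cells, 24 h post-dose. Detection: RT-PCR with 6-FAM-labelled products, HpaI digest, capillary electrophoresis. DMSO served as negative control and baseline.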

Test [8] concerns the target Signal transducer and activator of transcription 3 (Homo sapiens) (UniProt P40763). Nature of the test: ATG_STAT3_CIS: Attagene CIS-FACTORIAL HepG2 Assay for human Signal Transducer and Activator of Transcription 3 (STAT3) (AID 2282963). Particulars: HepG2, Attagene cis-factorial STAT3 reporter transcription; actives raise or lower the signal. The method in brief: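 Endogenous STAT3-responsive cis-element activity was read in transiently transfected HepG2 cells after 24 h treatment. Reporter transcripts were quantified via RT-PCR and capillary electrophoresis, with DMSO as negative control and bidirectional curve fitting.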

The nature of test [9]: ATG_TA_CIS: Attagene CIS-FACTORIAL HepG2 Assay for human TA Basal Promoter (AID 2282964). Particulars: HepG2 Attagene CIS-factorial TA basal promoter reporter; actives raise or lower the signal. The method in brief: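 Steps: transfect HepG2 with MRTUs; dose 24 h; isolate RNA, DNase-treat, reverse-transcribe; PCR and FAM-label reporter cDNA; digest with HpaI 2h at 37 C; run capillary electrophoresis. Activity fitted both directions against DMSO.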

Test [10] is described as follows: ATG_TAL_CIS: Attagene CIS-FACTORIAL HepG2 Assay for human TAL Basal Promoter (AID 2282966).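 Also: background control endpoint measuring basal TAL promoter reporter mRNA not a specific factor.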 As to conditions: HepG2 Attagene cis-factorial TAL promoter reporter; actives raise or lower the signal. The method in brief:
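HepG2 cells were transiently transfected with promoter-driven multiplexed reporter units and dosed for 24 h. Reporter mRNA was measured by RT-PCR with capillary electrophoresis fluorescence; bidirectional fits used DMSO as baseline, serving as a background control.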

Test [11] in a line: ATG_TGFb_CIS: Attagene CIS-FACTORIAL HepG2 Assay for human Transforming Growth Factor (TGF) (AID 2282967). Particulars: HepG2 Attagene CIS TGFb reporter, mRNA transcription; actives raise or lower the signal. The method in brief: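 Cells were dosed for 24 hours, after which total RNA was reverse-transcribed and reporter sequences amplified, labeled and sized by capillary electrophoresis. Activity was fitted in both directions against DMSO.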

Test [12] in a line: ATG_VDRE_CIS: Attagene CIS-FACTORIAL HepG2 Assay for human Vitamin D Receptor Element (VDRE) (AID 2282968). As to conditions: HepG2 VDRE cis-reporter transcription, actives raise or lower the signal. The method in brief: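 Reporter mRNA induction, quantified by capillary electrophoresis of fluorescently labelled RT-PCR products, was read 24 h after dosing HepG2 cells carrying transiently transfected cis-regulated reporter units; gain or loss relative to DMSO.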

The target of test [13] is X-box-binding protein 1 (Homo sapiens) (UniProt P17861). Put plainly: ATG_Xbp1_CIS: Attagene CIS-FACTORIAL HepG2 Assay for human X-box Binding Protein 1 (XBP1) (AID 2282972). Particulars: HepG2 XBP1 cis-element reporter, Attagene multiplex; actives raise or lower the signal. The method in brief: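 Fluorescence-labelled cDNA fragments from reporter transcripts, separated by capillary electrophoresis, give the signal. Source: HepG2 cells transfected with promoter-driven reporter units, harvested 24 h post-dose. DMSO served as reference for bidirectional curve fitting.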
X-box-binding protein 1 (Homo sapiens), sequence (P17861 whole entry, looked up, the tested form may be a part): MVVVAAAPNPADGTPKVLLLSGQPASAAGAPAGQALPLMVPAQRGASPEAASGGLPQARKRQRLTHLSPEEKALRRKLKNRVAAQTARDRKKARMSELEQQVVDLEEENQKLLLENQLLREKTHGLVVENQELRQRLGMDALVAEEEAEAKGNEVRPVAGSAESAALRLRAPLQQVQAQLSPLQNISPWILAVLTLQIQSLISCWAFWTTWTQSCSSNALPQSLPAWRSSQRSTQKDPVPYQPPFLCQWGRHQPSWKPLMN

Test [14] is described as follows: ATG_M_19_TRANS: Attagene TRANS-FACTORIAL HepG2 Assay for M19 Transcription Factor (Internal Marker) (AID 2282974; active = hit-call score of the fitted dose curve at least 0.9, where 1 is the maximum). As to conditions: HepG2 Attagene TRANS-FACTORIAL M19 internal marker reporter. The method in brief:
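Reporter mRNA induction was measured in transfected HepG2 cells 24 h after dosing. Endpoint fitted upward relative to DMSO and serves as a background control within the multiplexed TRANS panel.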

The nature of test [15]: ATG_TCF_b_cat_CIS: Attagene CIS-FACTORIAL HepG2 Assay for human T-Cell-Factor with beta-catenin (TCF/b-cat) (AID 2282965). Particulars: HepG2 TCF/beta-catenin cis-reporter transcription, actives raise or lower the signal. The method in brief:
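Endogenous TCF/LEF activity read as reporter transcript level via RT-PCR and capillary electrophoresis fluorescence in transfected HepG2, 24 h exposure; gain or loss of signal fitted against DMSO controls.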

Test [16] in a line: ATG_GAL4_TRANS: Attagene TRANS-FACTORIAL HepG2 Assay for GAL4 (Internal Marker) (AID 2282976; active = hit-call score of the fitted dose curve at least 0.9, where 1 is the maximum). Particulars: HepG2 Attagene TRANS GAL4 internal marker reporter. The method in brief:
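HepG2 cells transiently transfected with multiplexed GAL4-UAS reporter constructs were dosed for 24 h. Reporter mRNA was measured by RT-PCR, 6-FAM primer extension, HpaI digestion and capillary electrophoresis, and gain of signal was fitted relative to DMSO.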

Test [17] addresses Estrogen receptor (Homo sapiens) (UniProt P03372). Put plainly: ATG_ERa_TRANS: Attagene TRANS-FACTORIAL HepG2 Assay for human Estrogen Receptor alpha (ERa) (AID 2282970; active = hit-call score of the fitted dose curve at least 0.9, where 1 is the maximum). As to conditions: HepG2 Attagene TRANS ERa GAL4 reporter, mRNA. The method in brief:
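HepG2 cells transiently transfected with multiplexed GAL4-UAS reporter units; ERa activity read via exogenous chimeric NR-Gal4 protein. After 24 hour compound exposure, reporter mRNA measured by RT-PCR with 6-FAM labelling and capillary electrophoresis; gain-of-signal fitted relative to DMSO.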

The target in test [18] is Estrogen-related receptor gamma (Homo sapiens) (UniProt P62508). Nature of the test: ATG_ERRg_TRANS: Attagene TRANS-FACTORIAL HepG2 Assay for human Estrogen-Related Receptor gamma (ERRg) (AID 2282977; active = hit-call score of the fitted dose curve at least 0.9, where 1 is the maximum;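 also: hits increase reporter signal over DMSO so potencies reflect activators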). As to conditions: HepG2 Attagene TRANS reporter, ERRg transactivation. The method in brief: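 Transfect HepG2 with multiple GAL4-UAS reporter transcription units; dose chemicals 24 h; isolate RNA, reverse-transcribe with oligo(dT), PCR-amplify, label with 6-FAM, digest with HpaI; size fragments by capillary electrophoresis. DMSO serves as negative control.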
Estrogen-related receptor gamma (Homo sapiens), sequence (P62508 whole entry, looked up, the tested form may be a part): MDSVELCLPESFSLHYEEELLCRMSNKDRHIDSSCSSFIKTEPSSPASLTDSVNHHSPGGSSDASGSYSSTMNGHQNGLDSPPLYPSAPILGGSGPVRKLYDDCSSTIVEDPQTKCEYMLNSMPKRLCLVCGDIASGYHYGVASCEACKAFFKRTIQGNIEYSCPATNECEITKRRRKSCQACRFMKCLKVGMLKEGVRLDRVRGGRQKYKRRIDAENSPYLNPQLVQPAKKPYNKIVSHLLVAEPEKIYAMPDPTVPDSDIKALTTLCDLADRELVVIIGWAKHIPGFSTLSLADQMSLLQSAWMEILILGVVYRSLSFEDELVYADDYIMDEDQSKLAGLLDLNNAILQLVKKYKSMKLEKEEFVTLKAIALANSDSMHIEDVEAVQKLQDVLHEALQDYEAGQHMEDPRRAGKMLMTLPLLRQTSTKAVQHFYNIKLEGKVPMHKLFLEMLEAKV

Test [19] has as its target Nuclear receptor subfamily 1 group I member 3 (Homo sapiens) (UniProt Q14994). Nature of the test: ATG_CAR_TRANS: Attagene TRANS-FACTORIAL HepG2 Assay for human Constitutive Androstane Receptor (CAR) (AID 2282969; active = hit-call score of the fitted dose curve at least 0.9, where 1 is the maximum;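 also: activators raise reporter mRNA above DMSO so AC50 marks induction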). Particulars: HepG2 Attagene TRANS-FACTORIAL CAR reporter. The method in brief: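 Readout is reporter mRNA induction, quantified by fluorescent primer extension and capillary electrophoresis after RT-PCR. Cells were HepG2 transiently carrying chimeric NR-Gal4 constructs with GAL4-UAS reporters, treated for 24 h; activity scored upward from DMSO.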

The AC50 is the midpoint of the concentration-response curve, whichever way the signal moves.

Inconclusive results are not listed. Active and inactive are the calls of the source. The calls were made as follows, unless noted: active = hit-call score of the fitted dose curve at least 0.9, where 1 is the maximum; inactive = score below 0.9.

Paired box protein Pax-6 (Homo sapiens), sequence (P26367 whole entry, looked up): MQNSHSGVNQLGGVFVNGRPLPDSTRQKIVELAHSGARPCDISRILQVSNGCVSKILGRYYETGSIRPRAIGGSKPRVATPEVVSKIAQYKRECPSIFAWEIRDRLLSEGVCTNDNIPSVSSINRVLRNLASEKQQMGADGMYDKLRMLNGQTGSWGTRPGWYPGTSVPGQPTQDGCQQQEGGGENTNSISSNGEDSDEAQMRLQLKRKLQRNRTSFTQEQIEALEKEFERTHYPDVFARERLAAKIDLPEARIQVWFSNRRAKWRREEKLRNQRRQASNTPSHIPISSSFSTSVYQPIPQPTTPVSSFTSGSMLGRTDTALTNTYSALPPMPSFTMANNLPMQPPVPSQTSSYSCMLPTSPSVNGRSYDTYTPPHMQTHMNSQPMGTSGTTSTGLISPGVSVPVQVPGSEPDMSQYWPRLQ
Estrogen receptor (Homo sapiens), sequence (P03372 whole entry, looked up, the tested form may be a part): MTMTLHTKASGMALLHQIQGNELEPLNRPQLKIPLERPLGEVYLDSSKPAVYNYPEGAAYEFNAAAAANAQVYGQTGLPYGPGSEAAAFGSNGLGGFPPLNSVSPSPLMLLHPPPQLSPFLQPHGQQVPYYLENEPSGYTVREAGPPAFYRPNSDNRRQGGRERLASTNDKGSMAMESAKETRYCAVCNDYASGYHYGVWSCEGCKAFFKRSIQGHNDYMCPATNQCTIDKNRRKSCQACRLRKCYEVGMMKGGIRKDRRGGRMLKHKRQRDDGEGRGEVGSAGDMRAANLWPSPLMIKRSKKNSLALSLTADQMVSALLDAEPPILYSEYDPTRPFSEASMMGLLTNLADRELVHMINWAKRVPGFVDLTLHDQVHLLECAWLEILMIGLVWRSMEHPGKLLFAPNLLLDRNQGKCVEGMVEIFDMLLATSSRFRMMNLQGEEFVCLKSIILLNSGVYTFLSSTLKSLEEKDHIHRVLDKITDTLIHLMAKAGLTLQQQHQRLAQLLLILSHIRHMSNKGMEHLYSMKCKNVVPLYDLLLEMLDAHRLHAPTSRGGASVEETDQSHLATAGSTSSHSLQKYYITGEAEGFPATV
Signal transducer and activator of transcription 3 (Homo sapiens), sequence (P40763 whole entry, looked up): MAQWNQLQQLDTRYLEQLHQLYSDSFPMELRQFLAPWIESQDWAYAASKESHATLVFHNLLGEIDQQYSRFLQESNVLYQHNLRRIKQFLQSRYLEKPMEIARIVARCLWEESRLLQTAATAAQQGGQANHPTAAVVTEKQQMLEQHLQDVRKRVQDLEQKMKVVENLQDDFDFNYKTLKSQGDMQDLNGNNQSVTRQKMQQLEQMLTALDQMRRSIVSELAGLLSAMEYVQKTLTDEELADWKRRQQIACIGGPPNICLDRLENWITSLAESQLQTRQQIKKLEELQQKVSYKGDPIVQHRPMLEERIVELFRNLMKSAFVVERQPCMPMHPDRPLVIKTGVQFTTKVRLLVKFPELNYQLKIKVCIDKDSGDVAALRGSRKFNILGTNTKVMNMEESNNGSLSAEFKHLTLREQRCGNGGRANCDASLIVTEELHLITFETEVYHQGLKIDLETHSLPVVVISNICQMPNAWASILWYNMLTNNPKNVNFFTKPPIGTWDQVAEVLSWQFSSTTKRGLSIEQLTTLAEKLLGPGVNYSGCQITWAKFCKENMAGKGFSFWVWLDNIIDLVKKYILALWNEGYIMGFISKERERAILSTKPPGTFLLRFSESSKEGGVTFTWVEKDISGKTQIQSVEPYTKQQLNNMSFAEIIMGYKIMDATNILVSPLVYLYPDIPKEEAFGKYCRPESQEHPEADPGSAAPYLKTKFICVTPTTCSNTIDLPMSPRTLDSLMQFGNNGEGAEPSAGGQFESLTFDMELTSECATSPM
Nuclear receptor subfamily 1 group I member 3 (Homo sapiens), sequence (Q14994 whole entry, looked up, the tested form may be a part): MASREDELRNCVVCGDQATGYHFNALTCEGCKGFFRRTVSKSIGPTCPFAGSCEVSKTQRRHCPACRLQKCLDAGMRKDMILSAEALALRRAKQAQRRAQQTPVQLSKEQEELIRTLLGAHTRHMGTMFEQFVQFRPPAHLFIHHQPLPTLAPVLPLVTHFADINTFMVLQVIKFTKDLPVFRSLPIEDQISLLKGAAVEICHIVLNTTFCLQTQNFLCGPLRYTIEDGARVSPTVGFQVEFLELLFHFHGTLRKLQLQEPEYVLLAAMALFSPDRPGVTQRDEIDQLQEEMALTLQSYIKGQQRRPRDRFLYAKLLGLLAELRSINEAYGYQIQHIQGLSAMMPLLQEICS

`CN(C)c1ccc(C(=C2C=CC(=[N+](C)C)C=C2)c2ccc(N(C)C)cc2)cc1`: the outcome in [1], in [3], in test [4], in test [5], in [7] and in test [8] was inactive. Besides, the outcome in test [10], in test [11], in test [12] and in test [14] was inactive. Besides, the AC50 in [2] is 2.19 µM (active); in test [6] it was 1.69 µM (active); in [9] it was 0.99 µM (active); in test [13] it was 2.28 µM (active).

As to `O=C1c2ccccc2C(=O)N1CCc1noc(-c2ccc(CN3CCCCCC3)s2)n1`, the call in [1], in test [4], in test [5], in test [6], in test [7] and in test [8] was inactive. Besides, the call in test [9], in [15], in [10] and in test [11] was inactive. In test [2], the AC50 was 2.09 µM (active).

Take `CCN(Cc1cccnc1)C(=O)c1cccc(Cl)c1[C@]1(C)C(=O)N(Cc2ccc(OC)cc2OC)c2ccc(Cl)cc21`: the AC50 was 3.83 µM (active) in test [1]; 0.143 µM (active) in test [2]; 2.74 µM (active) in test [4]; 3.23 µM (active) in test [7]; 4.5 µM (active) in test [9]; 1.42 µM (active) in [12]. Further, the result in test [3], in [5], in test [6], in test [8], in test [10] and in [11] was inactive. Also, in test [16], the call was inactive.

On to `CN1C(=O)CC[C@H]1c1cccnc1`, for which the outcome in test [1], in test [2], in test [4], in test [5], in test [6] and in test [7] was inactive. Besides, the outcome in test [8], in [9], in [15], in test [10], in test [11] and in test [13] was inactive. For the same compound, the outcome in test [16] was inactive.

For the compound `O=C=NCCCCCCN=C=O`, the compound was classed as inactive in [1], in test [2], in [3], in test [4], in test [5] and in test [6]. Further, the compound was classed as inactive in [7], in test [8], in test [9], in [10], in test [11] and in test [12]. The compound was called inactive in test [17], in test [14] and in test [16].

`CCO[Si](CCCNC(N)=O)(OCC)OCC`: the compound was classed as inactive in test [1], in test [2], in test [3], in [4], in [5] and in [6]. For the same compound, the outcome in [7], in test [8], in test [9], in test [10], in [11] and in [12] was inactive. The result in test [17], in test [13], in [16] and in test [18] was inactive.

For the compound `Cc1occc1C(=O)Nc1ccc(C(=O)N2CCC(F)(F)/C(=C\C(=O)N3CCC(N4CCCCC4)CC3)c3ccccc32)cc1`, the AC50 in [1] is 34.5 µM (active); in test [2], 8.38 µM (active); in [5], 42.3 µM (active); in [6] it was 56 µM (active); in [8], 62.6 µM (active); in [15], 26.5 µM (active). Further, the AC50 is 49.8 µM (active) in test [11] and 34.5 µM (active) in test [12]. In addition, the compound was classed as inactive in [7], in test [9], in test [10] and in test [17].

Regarding `CCCCCCCCN(C)CCCCCCCC`, the outcome in test [1], in [3], in test [4], in [5], in test [6] and in test [7] was inactive. Also, the compound was called inactive in test [8], in test [9], in test [10], in [11], in [12] and in test [19]. The compound was called inactive in test [14], in test [16] and in test [18]. Also, the AC50 in [2] is 26.5 µM (active); in test [17], 30.4 µM (active).

The values above are taken from PubChem BioAssay (EPA / NIEHS).
